According to a collection of fitness landscapes (doi:10.1016/j.celrep.2020.107928):
Whole data set: some 81,000 sequences, median “one-hybrid fitness for binding parS DNA” near -0.17, cut for the highest 2% near 0.51. This is one part of a sample in which the highest values are shown more often than they occur.

B1: Caulobacter ParB omega fusion; a variant is named by its letters at X, in order, B8GW30 (parent)
chain: MESVVVGEPGMSEGRRGLGRGLSALLGEVDAAPAQAPGEQLGGSREAPIEILQRNPDQPRRTFREEDLEDLSNSIREKGVLQPILVRPSPDTAGEYQIVAGERAWRAAQRAGLKTVPIMVRELDDLAVLEIGIIENVQRADLNVLEEALSYKVLMEKFERTQENIAQTIGKSXSHVANXMRLLXLPDEVQSYLVSGELTAXHARAIAAAADPVALAKQIIEGGLSVRETEALARKAPNLSAGKSKGGRPPRVKDTDTQALESDLSSVLGLDVSIDHRGSTGTLTITYATLEQLDDLCNRLTRGI

Variants of: B1
Assay: one-hybrid fitness for binding parS DNA (scaled: cognate 1, non-cognate 0); higher = stronger binding
Settings: with parS DNA site
Method in brief: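 On M9-minus-histidine containing 0.1 mM IPTG and 5 mM 3-AT, E. coli USO cells with a HIS3 reporter, site 19 bp from the promoter, grew 48 hours at 37°C to select Caulobacter ParB libraries randomised at four specificity codons. Plasmids from before and after were Illumina-sequenced, with three replicate libraries pooled and variants under 10 reads left out. Fitness is the log change in variant-to-wild-type read ratio, rescaled against cognate and non-cognate.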

one-hybrid fitness for binding parS DNA, 0.989:
RAWG

one-hybrid fitness for binding parS DNA, 0.831:
RRFG

one-hybrid fitness for binding parS DNA, 0.377:
RHFY

one-hybrid fitness for binding parS DNA, 0.543:
RHNA

one-hybrid fitness for binding parS DNA, 0.43:
RTLN

one-hybrid fitness for binding parS DNA, 0.65:
RNIS

one-hybrid fitness for binding parS DNA, ≤ 0.2:
TKSI
DEMS
YRHE
PEDT
VYPT
RRGH
RRGD
RRGP
WDVG
IHRW
RLDP
RLRD
RLDD
RLNQ
RLYP
RLRK
CISS
EWYV
QRYM
QVRQ
THSV
AQCS
NWKY
KFYT
RQMD
RQMP
RQML
RQMQ
DRVV
NSRG
SMFV
FLVT
RNHP
RNHH
RNWN
RNIH
RNWP
RNLD
MDVV
QCYT
GRNR
EQIG
FSEV
HKDS
YPGT
ADYG
CAGL
RNYH
RNQP
RNGD
RNQH
RNSP
RNGP
GNAI
MPRT
LHGD
GSGG
TQRY
LATY
GQKN
HRKI
RNIN
RNRP
RNID
RNCD
ELGN
PYSK
NITG
KRPK
EVIR
FSHN
RCFI
IRLE
PFDT
RPFA
RDFA
IFQR
PTLA
RHFF
RHAD
DYKT
SRQA
DEKR
SVMF
REFT
RPFT
RSFH
WLLH
REVI
SAPY
RLWR
RRWF
RLWQ
RMWR
RTWQ
RRWK
CQNS
QVGP
QTRM
ARLQ
CHSG
PFAT
QRRC
SRTM
KSRC
RHWM
DFWG
KFWG
RHWQ
KKLC
FRWG
IIKT
IYPT
DRGE
FVTP
HMNE
PPQC
RERK
DGKG
IFLY
DNYC
ALFC
RPWG
RDWG
RAWK
RSWF
REWG
NGLR
NTER
REFQ
WDSN
KYTC
TIAK
PMKR
RLKP
RLVQ
RLVK
QRLA
IESL
KWDD
RVNE
RVDF
RVNR
YLAV
CPVL
ANSF
GFRL
RRFD
RRAP
RRAR
RRFM
SKVG
CPAW
QCMI
DCNA
DHNA
RHPA
WLCT
EVML
IDCL
LAVM
TSYY
APPD
GVQC
TPMT
IMES
QKYV
NYKT
QTEY
RAAH
RAFP
RAAD
FSYG
WYKS
CKSM
QYLA
RTIP
RTRP
RTLD
RTIH
APQT
KERF
LPLK
GVFL
VTMY
RDTG
RTPH
RTYP
RTYD
RTSD
NVPD
TDEP
APNE
FINR
PGNR
YRNV
PVLC
WSCE
QCQH
RTHH
RTHD
RYFK
RYFQ
RYAK
PLPR
RPYC
RDYC
RDNC
RPNC
RSNQ
RSYD

one-hybrid fitness for binding parS DNA, 0.944:
RTHS

one-hybrid fitness for binding parS DNA, 0.495:
RLNY

one-hybrid fitness for binding parS DNA, 0.846:
RVDC

one-hybrid fitness for binding parS DNA, 0.298:
RWFA

one-hybrid fitness for binding parS DNA, 0.941:
RCNC

one-hybrid fitness for binding parS DNA, 0.705:
RNWS

one-hybrid fitness for binding parS DNA, 0.895:
RNLS

one-hybrid fitness for binding parS DNA, 0.931:
RLDG
RSYC

one-hybrid fitness for binding parS DNA, 0.947:
RVNC

one-hybrid fitness for binding parS DNA, 0.385:
RNSN

one-hybrid fitness for binding parS DNA, 0.925:
RYAC

one-hybrid fitness for binding parS DNA, 0.906:
RRWG

one-hybrid fitness for binding parS DNA, 0.251:
RNLN

one-hybrid fitness for binding parS DNA, 0.544:
RTHY

one-hybrid fitness for binding parS DNA, 0.921:
RNQS

one-hybrid fitness for binding parS DNA, 0.361:
RIWM

one-hybrid fitness for binding parS DNA, 0.589:
RCFA

one-hybrid fitness for binding parS DNA, 0.33:
RQMM

one-hybrid fitness for binding parS DNA, 0.777:
RRGN

one-hybrid fitness for binding parS DNA, 0.85:
RNYS

one-hybrid fitness for binding parS DNA, 0.945:
RQMC
RLKG

one-hybrid fitness for binding parS DNA, 0.995:
RLWG

one-hybrid fitness for binding parS DNA, 0.219:
RKWF

one-hybrid fitness for binding parS DNA, 0.873:
RNGS

one-hybrid fitness for binding parS DNA, 0.316:
RHIA

one-hybrid fitness for binding parS DNA, 1.05:
RTWS

one-hybrid fitness for binding parS DNA, 0.393:
RKWY

one-hybrid fitness for binding parS DNA, 0.881:
RQMT

one-hybrid fitness for binding parS DNA, 0.938:
RTSS

one-hybrid fitness for binding parS DNA, 0.406:
RSYN

one-hybrid fitness for binding parS DNA, 0.93:
RSWG

one-hybrid fitness for binding parS DNA, 0.497:
RMWY

one-hybrid fitness for binding parS DNA, 0.211:
RTPN

one-hybrid fitness for binding parS DNA, 0.478:
RNPS

one-hybrid fitness for binding parS DNA, 0.744:
RFWG

one-hybrid fitness for binding parS DNA, 0.597:
RNIG

one-hybrid fitness for binding parS DNA, 0.966:
RLRG

one-hybrid fitness for binding parS DNA, 0.445:
RCGN

one-hybrid fitness for binding parS DNA, 0.639:
RRGS

one-hybrid fitness for binding parS DNA, 0.471:
RIWY

one-hybrid fitness for binding parS DNA, 0.961:
RNRS

one-hybrid fitness for binding parS DNA, 0.304:
RNCN

one-hybrid fitness for binding parS DNA, 0.911:
RNHS

one-hybrid fitness for binding parS DNA, 0.973:
RQMG

one-hybrid fitness for binding parS DNA, 0.822:
RTPS

one-hybrid fitness for binding parS DNA, 0.383:
RSFN

one-hybrid fitness for binding parS DNA, 0.844:
RHWG

one-hybrid fitness for binding parS DNA, 0.751:
RSFT

one-hybrid fitness for binding parS DNA, 0.491:
RSHY

one-hybrid fitness for binding parS DNA, 0.27:
RENC

one-hybrid fitness for binding parS DNA, 0.965:
RYFC

one-hybrid fitness for binding parS DNA, 0.991:
RMWG
RLVG

one-hybrid fitness for binding parS DNA, 0.562:
RHYA

one-hybrid fitness for binding parS DNA, 0.422:
RTSN

one-hybrid fitness for binding parS DNA, 0.267:
RYAM

one-hybrid fitness for binding parS DNA, 0.738:
RRAG

one-hybrid fitness for binding parS DNA, 0.969:
RHAG

one-hybrid fitness for binding parS DNA, 0.275:
RTWF

one-hybrid fitness for binding parS DNA, 0.423:
RQMN

one-hybrid fitness for binding parS DNA, 0.202:
RHAH

one-hybrid fitness for binding parS DNA, 0.58:
RHRA

one-hybrid fitness for binding parS DNA, 1.03:
RLYG
RTWG

one-hybrid fitness for binding parS DNA, 0.201:
RCML

one-hybrid fitness for binding parS DNA, 0.46:
RCHY

one-hybrid fitness for binding parS DNA, 0.952:
RKWG

one-hybrid fitness for binding parS DNA, 0.474:
RQMY

one-hybrid fitness for binding parS DNA, 0.22:
RTWD

one-hybrid fitness for binding parS DNA, 0.301:
RNFA

one-hybrid fitness for binding parS DNA, 0.558:
RSFA

one-hybrid fitness for binding parS DNA, 0.985:
RIWG

one-hybrid fitness for binding parS DNA, 0.998:
RQMS

one-hybrid fitness for binding parS DNA, 0.271:
RLYH
RTWP

one-hybrid fitness for binding parS DNA, 0.967:
RNSS

one-hybrid fitness for binding parS DNA, 1:
RAAS
RTYS
RCYC

one-hybrid fitness for binding parS DNA, 0.426:
RAFN

one-hybrid fitness for binding parS DNA, 1.02:
RCWG
RAFS

one-hybrid fitness for binding parS DNA, 0.955:
RCFT

one-hybrid fitness for binding parS DNA, 0.4:
RTRH

one-hybrid fitness for binding parS DNA, 0.545:
RHDA

one-hybrid fitness for binding parS DNA, 0.35:
RAWM

one-hybrid fitness for binding parS DNA, 0.83:
RNCS
RTRS

one-hybrid fitness for binding parS DNA, 0.371:
RNRN

one-hybrid fitness for binding parS DNA, 0.258:
RVDM

one-hybrid fitness for binding parS DNA, 0.292:
RQMH

one-hybrid fitness for binding parS DNA, 1.01:
RLNG
RTLS
RTIS

one-hybrid fitness for binding parS DNA, 0.876:
RHFG

one-hybrid fitness for binding parS DNA, 0.247:
RLKH

one-hybrid fitness for binding parS DNA, 0.957:
RSNC

one-hybrid fitness for binding parS DNA, 0.433:
RNPG
